About 83,000 compounds went through this panel and 20% of them were active in at least one assay; those are over-represented in the sample as a whole.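 In brief: 96-well plates, 48 h treatment, single concentration, percent growth endpoint.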 A number with no mark means an inactive call. The source made the active and inactive calls. Rule for the calls: active = growth percent below 10; inactive = the rest.

The test system of the first assay is HCC-2998 colon. In words: NCI-60 one-dose screen, 48 h (100 = growth as untreated, 0 = no growth, -100 = all killed). The conditions noted are these: 10 µM unless noted.
Turning to `CN(C)c1cc(NN=C(c2ccc(O)cc2)c2ccc(O)cc2)c([N+](=O)[O-])cc1[N+](=O)[O-]`, the growth was 59.1%.

Take `CC[C@@](C)(NC(=O)[C@H](C)NC(=O)CCNC(=O)C(C)(C)NC(=O)[C@H](C)NC(=O)[C@@H]1CCCN1C(=O)[C@@](C)(CC)NC(=O)[C@H](Cc1ccccc1)NC(=O)C1CCCN1C(=O)C(C)(C)NC(=O)C1CCCN1C(=O)C(C)(C)NC(C)=O)C(=O)NCCC(=O)N[C@@H](CC(C)C)C(=O)NC(C)(C)C(=O)NCCC(=O)N[C@@H](CC(C)C)C(=O)NC(C)(C)C(=O)NC(C)(C)C(=O)N[C@@H](CC(C)C)C(=O)NCCC(=O)NCO` (some centres undefined): the growth is -96.1% (active).

Take `CCN(CCNc1ccc(C)c2sc3cc(Cl)ccc3c(=O)c12)CC(C)O` (centres undefined): the growth was 5.33% (active).

Take `CC1(C)CC[C@]23CC[C@]4(C)[C@H](CC[C@@H]5[C@@]6(C)C/C(=C/c7cccnc7)C(=O)C(C)(C)[C@@H]6CC[C@]54C)[C@H]2[C@H]1OC3=O`: the growth is 49.9% [100 µM].

For the compound `O=C1Nc2ccccc2/C1=C/C(=O)c1ccc(N2CCOCC2)cc1`, the growth is 101%.

The next assay relates to KM12 colon. The assay is described as above. The conditions noted are these: 10 µM unless noted.
Consider `C=C(C)[C@@H]1CC[C@]2(C(=O)OC)CC[C@]3(C)[C@H](CC[C@@H]4[C@@]5(C)CC/C(=N\OCCC(=NCCC#N)NOCCC#N)C(C)(C)[C@@H]5CC[C@]43C)[C@@H]12`, for which the growth was 10.9% [100 µM].

For the compound `CCCCN(CC)CC(CC)Nc1cc(OC)cc2cccnc12` (centres undefined), the growth was 107%.

As to `COc1ccccc1S(=O)Nc1ccccc1` (centres undefined), the growth was 106%.

In the case of `COc1cc(Cl)cc(-c2nn(C(=O)NS(=O)(=O)c3ccccc3)cc2-c2ccncc2)c1`, the growth is 102%.

`COc1ccc(CC(C#N)c2ccc(Cl)cc2)cc1` (centres undefined): the growth is 32.6%.

For the compound `COc1cc2c(c(OC)c1OC)-c1cc(I)c(O)cc1[C@@H](NC(C)=O)CC2`, the growth is 15.1%.

For `O=C(O)CSCc1nnc2n(Cc3ccccc3)c(=O)c3c4c(sc3n12)CCCC4`, the growth is 109%.

As for `COc1ccc(C2NC(=O)C(C#N)c3c2sc2c(F)cccc32)cc1` (centres undefined), the growth is 41%.

In the case of `CCN=C1C=CC(=C(c2ccc(N(CC)CC)cc2)c2ccc(N(CC)CC)cc2)c2ccccc21`, the growth was -86.2% (active).

Take `CC1(C)C(=NO)C(C)(C)C1=NO`: the growth is 118%.

Turning to `Cc1cc(SC#N)ncn1`, the growth is 104%.

`COCc1nc2ccccc2[nH]1`: the growth was 106%.

As to `CCN1CCN(CC(=O)Nc2nc3ccc(NCc4ccc(Cl)cc4)cc3s2)CC1`, the growth is 59.9%.

On to `C=C(C)C1CCC2(C(=O)O)CCC3(C)C(CCC4C5(C)CCC(OC(=O)NCc6ccccc6)C(C)(C)C5CCC43C)C12` (centres undefined), for which the growth is 28.1%.

Regarding `CCc1ccc(C2=C/C(=C/c3ccccc3)C(=O)N2CCc2ccc(S(N)(=O)=O)cc2)cc1`, the growth was 104%.

As to `CCN(CC)c1ccc2cc(NC(=O)OCCNC(=O)CCNC(=O)[C@H](CC(C)C)NC(=O)C(C)(C)NC(=O)C(C)(C)NC(=O)[C@H](CC(C)C)NC(=O)CCNC(=O)C(C)(C)NC(=O)[C@H](CC(C)C)NC(=O)CCNC(=O)[C@@](C)(CC)NC(=O)[C@H](C)NC(=O)CCNC(=O)C(C)(C)NC(=O)[C@H](C)NC(=O)[C@@H]3CCCN3C(=O)[C@@](C)(CC)NC(=O)[C@H](Cc3ccccc3)NC(=O)C3CCCN3C(=O)C(C)(C)NC(=O)C3CCCN3C(=O)C(C)(C)NC(C)=O)c(=O)oc2c1` (some centres undefined), the growth was -98.5% (active).

Turning to `COC(=O)c1cc2c(=O)[nH]cc3c2c(n1)CCC3`, the growth is 106%.

For `C=C(CC(=O)OC)C(C)=O`, the growth is 102%.

Regarding `COc1ccc2c(c1)c(-c1noc(C(=O)c3cn(C)c4ncc(Br)cc34)n1)cn2C`, the growth is 66.7%.

`CC(C)(C)OC(=O)N1C=C/C(=C\Cn2cc(-c3ccccc3)nn2)CC1`: the growth was 88.9%.

Regarding `COc1cc2c(c(OC)c1OC)-c1ccc(NNC(N)=S)c(=O)cc1[C@@H](NC(C)=O)CC2`, the growth was -35.6% (active).

Turning to `CC(C)OC(=O)Nc1cc(F)ccc1F`, the growth is 103%.

In the case of `C=C(C)[C@@H]1CC[C@]2(C)[C@H](CC[C@@H]3[C@@H]([C@@](C)(O)CCC=C(C)C)CC[C@]32C)[C@@]1(C)CCC(=O)O`, the growth is -55.2% [100 µM] (active).

As to `COc1cc(-c2cc(-c3ccc(Nc4ncnc5cc(Cl)ccc45)cc3)nc(N3CCCCC3)n2)cc(OC)c1OC`, the growth was 97.8%.

The record behind these values is PubChem BioAssay (NCI).
